Bioassay records (PubChem)
Rows were chosen to be rich in hits. Some 12% of all compounds tested hit in one or more screens of this group.
PI5P4Ka inh = qHTS for Inhibitors of phosphatidylinositol 5-phosphate 4-kinase (PI5P4K); AID 652105, 2013; PI5P4Kalpha enzyme, ADP-Glo luminescence, 60 min; active compounds read low; Phosphatidylinositol 5-phosphate 4-kinase type-2 alpha (Homo sapiens), P48426; max response, %; 330,000 tested, 1.2% active; active = max response of -50% or lower; inconclusive = between -30% and -50%; inactive = -30% or higher; also: value at the top dose of about 77 µM; % is scaled to controls: 0 for no effect and ±100 for the full control effect
Target sequence (P48426 whole entry, looked up): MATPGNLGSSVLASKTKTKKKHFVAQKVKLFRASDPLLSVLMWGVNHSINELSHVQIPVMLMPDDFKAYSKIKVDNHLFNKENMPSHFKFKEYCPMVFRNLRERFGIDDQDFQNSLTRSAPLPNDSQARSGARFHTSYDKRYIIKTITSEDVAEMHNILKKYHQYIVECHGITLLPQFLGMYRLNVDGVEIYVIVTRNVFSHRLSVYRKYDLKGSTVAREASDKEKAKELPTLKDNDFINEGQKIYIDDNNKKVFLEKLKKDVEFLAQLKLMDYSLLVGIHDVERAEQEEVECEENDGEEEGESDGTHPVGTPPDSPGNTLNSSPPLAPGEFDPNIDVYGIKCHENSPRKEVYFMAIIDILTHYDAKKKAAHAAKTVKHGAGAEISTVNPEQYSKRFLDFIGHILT
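Quantitative HTS of the MLSMR library against PI5P4Kalpha with substrate. ATP added last at 5 microM final; room temperature, 60 minutes. Remaining ATP depleted, ADP converted and read as luminescence.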
JMJD2A Tudor = qHTS Assay for Inhibitors of JMJD2A-Tudor Domain; Lysine-specific demethylase 4A (Homo sapiens), O75164; AlphaScreen JMJD2A-Tudor / H3K4me3 peptide binding; Potency, µM (titrated, usually from 114 µM), for the others: at the top dose activity change, negative = inhibition, hits mostly inhibitors; 390,000 tested, 4.4% active; also: potency is read from the fitted curve at half-maximal effect; % is scaled to controls: 0 for no effect and ±100 for the full control effect; nearly all actives have a fitted effect of over 50% in size
G9a block = qHTS Assay for Inhibitors of Histone Lysine Methyltransferase G9a; Histone-lysine N-methyltransferase EHMT2 (Homo sapiens), Q96KQ7; G9a H3K9 monomethylation, AlphaScreen, 2 h; Potency, µM (highest dose often 102 µM), for the others: at the top dose activity, negative = inhibition, hits mostly inhibitors; 350,000 tested, 8.8% active; AID 504332, 2011; also: potency is read from the fitted curve at half-maximal effect; % is scaled to controls: 0 for no effect and ±100 for the full control effect; nearly all actives have a fitted effect of over 75% in size
Target sequence (Q96KQ7 913-1193 limits assumed): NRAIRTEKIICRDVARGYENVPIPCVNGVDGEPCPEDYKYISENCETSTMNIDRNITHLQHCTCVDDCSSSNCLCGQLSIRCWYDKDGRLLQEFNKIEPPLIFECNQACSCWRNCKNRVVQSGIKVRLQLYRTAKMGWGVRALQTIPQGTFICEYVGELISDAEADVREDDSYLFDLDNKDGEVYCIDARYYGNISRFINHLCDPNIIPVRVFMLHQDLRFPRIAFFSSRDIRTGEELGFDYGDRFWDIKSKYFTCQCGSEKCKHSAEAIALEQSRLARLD
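Enzyme 20 nM + cpd, 15 min RT; add b-H3K9 pep 500 nM / SAM 20 uM; 2 h RT; anti-H3K9me1 Ab 0.5 ug/mL + SA donor / anti-rabbit acceptor beads 20 ug/mL each, 10 min; AlphaScreen read.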
HP1b binding inh = HTS for Inhibitors of HP1-beta Chromodomain Interactions with Methylated Histone Tails; Chromobox protein homolog 1 (Homo sapiens), P83916; AlphaScreen HP1-beta / biotin-H3K9me3 peptide binding; Potency, µM (titrated, usually from 114 µM), for inactives: top-dose activity change, negative = inhibition, actives largely listed as inhibitors; 390,000 tested, 0.56% active; AID 540317, 2011; also: potency is read from the fitted curve at half-maximal effect; nearly all actives have a fitted effect of over 70% in size
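HP1-beta protein (50 nM final) preincubated 30 min at room temperature with biotinylated H3(1-18)K9me3 peptide (50 nM) in PBS pH 7.4, 0.01% Tween-20, then compound added for 30 min. AlphaScreen streptavidin donor/nickel chelate acceptor beads (10 ug/mL final), 30 min dark, luminescence read.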
BAZ2B inh = qHTS Assay for Inhibitors of BAZ2B | Bromodomain adjacent to zinc finger domain protein 2B (Homo sapiens), Q9UIF8 | AlphaScreen BAZ2B-H3K14Ac peptide displacement | Potency, µM (titrated, usually from 114 µM), without a hit: at the highest dose activity change, negative = inhibition, actives largely listed as inhibitors | 360,000 tested, 4.4% active | AID 504333, 2011; also: potency is read from the fitted curve at half-maximal effect; % is scaled to controls: 0 for no effect and ±100 for the full control effect; nearly all actives have a fitted effect of over 60% in size
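BAZ2B 50 nM plus b-H3(5-23)K14Ac 50 nM, PBS pH 7.4/0.01% Tween-20, 30 min RT; compound added (max 110 uM), 30 min RT; streptavidin donor/Ni-chelate acceptor beads 10 ug/mL final, 20 min dark; AlphaScreen read.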
PLK1 PBD block = qHTS for Inhibitors of PLK1-PDB (polo-like kinase 1 - polo-box domain): Primary Screen | Serine/threonine-protein kinase PLK1 (Homo sapiens), P53350 | Plk1 PBD binding of FITC phosphopeptide, fluorescence polarization | Potency, µM, inactives show max response, negative = inhibition, hits mostly inhibitors | 360,000 tested, 2.8% active | AID 720504, 2013; also: potency is read from the fitted curve at half-maximal effect; series mostly up to about 57 µM; % is scaled to controls: 0 for no effect and ±100 for the full control effect; nearly all actives have a fitted effect of over 65% in size
TbPYK confirm = qHTS of Trypanosoma Brucei Inhibitors: Confirmatory Assay for Cherry-picked Compounds. shares compounds with PLK1 PBD block. recombinant TbPYK, Kinase-Glo ATP luminescence. Potency, µM (titrated, usually from 76.9 µM), for inactives: at the highest dose activity change, negative = inhibition, usual class: inhibitors. 890 tested, 67% active. AID 720569, 2013; also: potency is read from the fitted curve at half-maximal effect; % is scaled to controls: 0 for no effect and ±100 for the full control effect; nearly all actives have a fitted effect of over 70% in size
TbPYK orthogonal = qHTS of Trypanosoma Brucei Inhibitors: Orthogonal Assay for Cherry-picked Compounds. recombinant TbPYK, ADP-Glo luminescence, 60 min. shares compounds with PLK1 PBD block. 890 tested, 62% active. Potency, µM (highest dose often 76.9 µM), without a hit: top-dose activity change, negative = inhibition, actives largely listed as inhibitors; also: potency is read from the fitted curve at half-maximal effect; % is scaled to controls: 0 for no effect and ±100 for the full control effect; nearly all actives have a fitted effect of over 75% in size
Numbers without * were called inactive; ? = inconclusive; . = no result shown; [ ] = dose if it differs, or a comment. Unless noted, calls follow the shape of the dose curve; as a rule, active = well fitted curve in the direction sought with a large enough effect; inconclusive = small, poorly fitted or top-dose-only effect, or another doubt; inactive = no such curve, though single readings can be large; an effect the other way counts as inactive or inconclusive.

SMILES	PI5P4Ka inh	JMJD2A Tudor	G9a block	HP1b binding inh	BAZ2B inh	PLK1 PBD block	TbPYK confirm	TbPYK orthogonal
O=C(Nc1ccc2[nH]ccc2c1)c1ccccc1	-18	-24%	?	-1%	-20%	-2%	.	.
COc1cc(NC(=O)COC(=O)CO/N=C(\C)c2ccc3c(c2)OCO3)cc(OC)c1OC	5	-8%	?	21%	-12%	-1%	.	.
O=C1C=C(NCCc2cc(Br)c(O)c(Br)c2)C(=O)c2ncccc21	-74*	28µM*	.	32µM*	.	2.7µM*	11µM*	16µM*
Cn1c(=O)[nH]c(=O)c2c1nc(SCC(=O)O)n2Cc1ccccc1	?	25µM*	22µM*	?	8%	-10%	?	?
O=C1CSC(=S)N1N=Cc1ccccc1O	-85*	18µM*	.	?	.	13µM*	13µM*	13µM*
Cc1cc(C)cc(N2C(=O)C=CC2=O)c1	?	20µM*	.	13µM*	.	3µM*	10µM*	14µM*
Cc1ccc2c(c1)C(N1CCCC1=O)CC(c1ccco1)N2 (stereo not drawn)	?	21%[11.4 µM]	10µM*	-10%	-38%	?	-11%	-6%
CC(=O)Nc1ccc(C2=CC(=O)C[C@H](c3ccc(Cl)cc3)C2)cc1	-2	?	-5%[2.33 µM]	4%	-12%	-11%	.	.
O=C(CCN1C(=O)c2ccccc2C1=O)NCc1ccc(F)cc1	0	-9%	-7%	12%	-4%	-1%	.	.
Cc1ccc(C(=O)N2CCCC(C(=O)c3ccc(Cl)cc3C)C2)cn1 (stereo not drawn)	3	-1%	-3%	48%	-22%	-10%	.	.
Cc1ccc(NC(=O)NC(=O)CN2CCN(c3ccc(O)cc3)CC2)c(C)c1	-24	45µM*	7.9µM*	71µM*	?	-8%	11µM*	5.6µM*
CC1=C(C)CS(=O)N(S(=O)(=O)c2ccc(Cl)cc2)C1 (stereo not drawn)	-20	-12%	2.2µM*	64%	2%	1.3µM*	16µM*	28µM*
COC(=O)C1N2C(=O)[C@@H](NC(=O)COc3ccccc3)[C@H]2SC1(C)C (stereo partly drawn)	2	-6%	.	117%	.	-8%	.	.
COc1cc(NC(=O)C(CC(C)C)NS(=O)(=O)c2ccc3c(c2)CCCC(=O)N3)cc(OC)c1 (stereo not drawn)	.	-14%	7%[59 µM]	16%	-3%	.	.	.
COc1cccc(Nc2ncc3ncc(=O)n(C[C@H]4CCCO4)c3n2)c1	.	.	7%[0.501 µM]	.	.	.	.	.
O=C(Cc1ccccc1)Nc1cccc(N2C(=O)C=CC2=O)c1	-52*	20µM*	0.35µM*	?	?	5.3µM*	5.6µM*	8.9µM*
COc1ccc(Cl)cc1NC(=O)Cn1cnc2c1c(=O)n(C)c(=O)n2C	.	-9%	-3%[59 µM]	48%	0%	.	.	.
COc1ccc(-c2nnc3ccc(SCC(=O)N4CCN(c5ccccc5)CC4)nn23)cc1	-25	?	.	34%	.	-21%	?	?
Cc1cc(=O)[nH]c(SCC(=O)Nc2ccnc3ccccc23)n1	7	-7%	?	7%	-9%	-5%	.	.
Cc1ccsc1/C=N/Nc1nc(=O)[nH]nc1C	?	?	4%	30%	32µM*	1%	18µM*	8%
Cc1ccc(CNC(=O)C2CCN(S(=O)(=O)c3cccs3)CC2)o1	.	-26%	8.9µM*	-24%	2%	-16%	?	?
CCN(CC)c1ccc(N)cc1S(=O)(=O)Nc1ccccc1OC	?	?	2.5µM*	11µM*	?	3.4µM*	7.9µM*	11µM*
COc1ccccc1-n1c(=S)[nH]c2c(sc(=S)n2-c2ccccc2C)c1=O	-23	79µM*	?	?	-24%	27µM*	5µM*	14µM*
OCc1ccccc1-c1nc(NCc2ccccc2)nc2ccsc12	?	.	.	.	.	?	?	?
Cc1cc(O)c(-c2cc(O)c(C)cc2O)cc1O	-67*	5µM*	2µM*	1.8µM*	50µM*	4.7µM*	32µM*	11µM*
SMILES	PI5P4Ka inh	JMJD2A Tudor	G9a block	HP1b binding inh	BAZ2B inh	PLK1 PBD block	TbPYK confirm	TbPYK orthogonal
CCOC(=O)c1ccc(NS(=O)(=O)c2cc(Br)cc3c2N(C(C)=O)C(C)C3)cc1 (stereo not drawn)	.	-16%	3%[59 µM]	21%	-9%	.	.	.
N#Cc1cc2c(nc1SCC(=O)N1CCCCC1)CCCCC2	-14	56µM*	2.8µM*	-20%	10%	27µM*	13µM*	13µM*
CCOC(=O)C1CCCN(C(=O)c2ccc(-c3ccc([N+](=O)[O-])cc3)o2)C1 (stereo not drawn)	?	?	12%[2.33 µM]	?	?	30µM*	?	?
CN(C)c1ccc(S(=O)(=O)c2ccc(Cl)cc2)cc1	0	2%	-1%	34%	-3%	-7%	.	.
Cc1ccc(S(=O)(=O)/N=C2/C=C(C3C(=O)CC(C)(C)CC3=O)C(=O)c3ccccc32)cc1	6	?	8.9µM*	-36%	?	7.5µM*	-26%	-24%
CCn1c(C(=O)N2CCCC(C(=O)NCCc3ccc(C)cc3)C2)cc2sccc21 (stereo not drawn)	.	-30%	-1%[59 µM]	18%	-9%	1%	16µM*	32µM*
c1ccc(CCn2cccc2)nc1	1	-25%	.	1%	.	-1%	.	.
CCn1cc(Cl)c(C(=O)NNC(=O)CCn2cc([N+](=O)[O-])cn2)n1	4	-10%	-13%[59 µM]	30%	-4%	-1%	.	.
CCOc1ccc(C2C(C(N)=O)=C(C)Nc3nc(SCc4ccccc4F)nn32)cc1 (stereo not drawn)	.	-8%	-23%[59 µM]	31%	-14%	.	.	.
CC1(C)CC(=O)C(C(c2ccco2)C2C(=O)CC(C)(C)CC2=O)C(=O)C1	-14	?	?	51%	-25%	6.7µM*	11µM*	?
